{
  "source": "PubChem BioAssay (Tox21)",
  "note": "Values joined by “and” are separate entries in the source; they are usually repeats but may differ in a detail not shown here. Identical values can stand only once. Records with an inconclusive call do not appear. Entries that show only a call come without a potency. The source holds several records for some structures; these can differ, active in one and inactive in another. Active and inactive are the calls of the source. Calls come from the whole dose curve; as a rule, active = well fitted inhibition curve with a large enough effect in the repeat runs; inconclusive = weak or mixed curves, or effect the other way; inactive = no such curve, though single readings can be large or run the other way. Potency is the fitted concentration of half-maximal effect.",
  "data": [
    {"molecular_target": "Nuclear receptor ROR-gamma (Homo sapiens) (UniProt P51449)", "experiment": "qHTS assay to identify small molecule antagonists of the retinoid-related orphan receptor gamma (ROR-gamma) signaling pathway (AID 1159521; note: nearly all actives have a fitted effect of over 50% in size)", "details": "Tet-on RORgamma CHO cells, RORE-luciferase, 16 h; series mostly up to 92.4 µM", "text": "U.S. Tox21 Program National Center for Advancing Translational Sciences [NCATS] NIH Chemical Genomics Center [NCGC] U.S. Environmental Protection Agency [EPA] National Institutes of Environmental Health Sciences [NIEHS] National Toxicology Program [NTP] U.S. Food and Drug Administration [FDA] Tox21 Assay Overview: Nuclear steroid hormone receptors are involved in many biological processes including inflammatory responses, cell proliferation, and apoptosis. Environmental factors or compounds disrupting these nuclear receptor pathways and gene expression may promote susceptibility to immunotoxicants and autoimmune diseases. One important group of these expression factors are the retinoid-related orphan receptors. To assess compounds that may interfere with the retinoid-related orphan receptor gamma (ROR-gamma) transcription factor, a cell-based luciferase assay was used. The CHO cell-based assay utilizes a TET-inducible ROR expression factor and ROR response element-LUC reporter gene. Reporter gene activity was induced using Doxycycline Hyclate and measured after 16 hr incubation. Tet-on ROR gamma CHO cells were used to screen against the Tox21 10K compound library for ROR gamma antagonists by quantification of decreased reporter gene activity in terms of decreased luminescence.\nTox21 Assay Protocol Summary: Tet-on ROR gamma CHO cells were dispensed at 1,000 cells in 4 uL of culture medium per well into white wall/solid bottom 1536-well plates using a Multidrop Combi (Thermo Scientific, Waltham, MA) dispenser. Following incubation at 37 C and 5% CO2 for 4 hr, 23 nL of compounds dissolved in DMSO, positive controls or DMSO only were transferred by a Pintool station (Kalypsys, San Diego, CA) and after 2 hr incubation at 37 C, one ul of 1 uM (final concentration) of Doxycycline Hyclate was added to all the wells by using a Flying Reagent Dispenser (FRD) (Aurora Discovery, San Diego, CA). After 16 hr incubation at 37 C and 5% CO2, 5 uL of ONE-Glo reagent (Promega Corporation, Madison, WI) was added to each assay plate using FRD. After 30 min incubation at room temperature, luminescence was quantified on a ViewLux plate reader (Perkin Elmer, Waltham, MA).", "values": [
      {"smiles": "NC(=S)Nc1ccccc1", "Potency": "31.1 µM (active) and inactive"},
      {"smiles": "Nc1c(Cl)cc([N+](=O)[O-])cc1Cl", "Potency": "inactive and 27.3 µM (active)"},
      {"smiles": "NNC(N)=S", "Potency": "inactive"},
      {"smiles": "CC1(C)C(C=C(Cl)Cl)C1C(=O)OC(C#N)c1cccc(Oc2ccccc2)c1", "note": "(stereo not given)", "Potency": "inactive"},
      {"smiles": "CC(C)C(=O)OCC(C)(C)C(OC(=O)C(C)C)C(C)C", "note": "(stereo not given)", "Potency": "inactive"},
      {"smiles": "c1ccc(N=Nc2ccccc2)cc1", "Potency": "inactive"},
      {"smiles": "Oc1cc(Cl)c(Cl)cc1Cl", "Potency": "48.2 µM (active)"},
      {"smiles": "O=[N+]([O-])c1c(Cl)c(Cl)c(Cl)c(Cl)c1Cl", "Potency": "inactive"},
      {"smiles": "N[C@@H](Cc1ccc(N(CCCl)CCCl)cc1)C(=O)O", "Potency": "11.7 µM (active) and 13.3 µM (active)"},
      {"smiles": "CCCCCCCCC(=O)NCc1ccc(O)c(OC)c1", "Potency": "inactive"},
      {"smiles": "C=C(C)C(=O)OCC1CO1", "note": "(stereo not given)", "Potency": "inactive"},
      {"smiles": "CCC(C)c1ccc(O)cc1", "note": "(stereo not given)", "Potency": "inactive"},
      {"smiles": "CCOc1cc(C=O)ccc1O", "Potency": "inactive"},
      {"smiles": "O=C(Nc1ccc(Br)cc1)c1cc(Br)cc(Br)c1O", "Potency": "13.6 µM (active) and 10.9 µM (active)"},
      {"smiles": "CCCCC(CC)COC(=O)c1ccc(C(=O)OCC(CC)CCCC)c(C(=O)OCC(CC)CCCC)c1", "note": "(stereo not given)", "Potency": "inactive"},
      {"smiles": "c1nc[nH]n1", "Potency": "inactive"},
      {"smiles": "Oc1c(Cl)c(Cl)c(Cl)c(Cl)c1Cl", "Potency": "54.5 µM (active)"},
      {"smiles": "O=S(=O)(Oc1ccc(Cl)cc1)c1ccc(Cl)cc1", "Potency": "inactive"},
      {"smiles": "C=CCc1ccc2c(c1)OCO2", "Potency": "inactive"},
      {"smiles": "O=C(CCl)c1ccccc1", "Potency": "inactive and 54.5 µM (active)"},
      {"smiles": "CCCCN(CCCC)N=O", "Potency": "inactive"},
      {"smiles": "CCCCOCCOP(=O)(OCCOCCCC)OCCOCCCC", "Potency": "inactive"},
      {"smiles": "Nn1cnnc1", "Potency": "inactive"},
      {"smiles": "Cc1ccccc1[N+](=O)[O-]", "Potency": "inactive"},
      {"smiles": "Cc1c(COC(=O)[C@@H]2[C@H](/C=C(\\Cl)C(F)(F)F)C2(C)C)cccc1-c1ccccc1", "Potency": "23.8 µM (active) and inactive"},
      {"smiles": "CCC(=O)O[C@H]1CC[C@H]2[C@@H]3CCC4=CC(=O)CC[C@]4(C)[C@H]3CC[C@]12C", "Potency": "48.6 µM (active) and inactive"},
      {"smiles": "NCc1cccnc1", "Potency": "inactive"},
      {"smiles": "Cc1ccc(N)c(N)c1", "Potency": "inactive"},
      {"smiles": "CCN(CC)C(=O)SCc1ccc(Cl)cc1", "Potency": "inactive"},
      {"smiles": "CCCCCCCCOC(=O)c1ccccc1C(=O)OCCCCCCCC", "Potency": "inactive"},
      {"smiles": "CC(C)c1ccc(CO)cc1", "Potency": "inactive"},
      {"smiles": "O=C1C=CC(=O)C=C1", "Potency": "inactive"},
      {"smiles": "CCN(N=O)C(N)=O", "Potency": "inactive"},
      {"smiles": "O=Cc1ccco1", "Potency": "inactive"},
      {"smiles": "c1cc(OCC2CO2)ccc1Cc1ccc(OCC2CO2)cc1", "note": "(stereo not given)", "Potency": "inactive"},
      {"smiles": "C=C(C)[C@H]1Cc2c(ccc3c2O[C@@H]2COc4cc(OC)c(OC)cc4[C@@H]2C3=O)O1", "Potency": "34.8 nM (active) and 770 nM (active) and 10.6 nM (active)"},
      {"smiles": "Cc1ccc2c(c1N)C(=O)c1ccccc1C2=O", "Potency": "inactive"},
      {"smiles": "CCC(C)(c1ccc(O)cc1)c1ccc(O)cc1", "Potency": "54.4 µM (active)"},
      {"smiles": "Cc1cccc(N)c1N", "Potency": "inactive"},
      {"smiles": "c1ccc(-c2cccc(-c3ccccc3)c2)cc1", "Potency": "inactive"}
    ]}
  ]
}
